Measured values: PubChem BioAssay (NCI)
The panel holds about 79,000 compounds, 15% with a hit somewhere; the sample as a whole holds those more often. Unmarked numbers belong to inactive results. Calls of active or inactive are those of the source. No stated cut-off is given here; in the data, active means growth inhibition above about 70%; inactive means the rest.

Legend:
[1] = NCI Yeast Anticancer Drug Screen. Data for the rad50 strain (AID 155);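 further: 0% = growth of vehicle-only cultures of the same strain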; conditions: S. cerevisiae rad50 strain growth inhibition, stronger effect = higher value
Method in brief: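 DNA repair mutant yeast, compound exposure, growth read-out; inhibition is taken relative to vehicle.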

[2] = NCI Yeast Anticancer Drug Screen. Data for the mec2-1 strain (AID 157); conditions: S. cerevisiae mec2-1 strain, stronger effect = higher value
Method in brief: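 Yeast mec2-1 mutant treated with compound. Readout: growth inhibition vs vehicle controls.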

[3] = NCI Yeast Anticancer Drug Screen. Data for the sgs1 mgt1 strain (AID 161);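 further: 0% = growth of cultures given vehicle only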; conditions: S. cerevisiae sgs1 mgt1 strain, stronger effect = higher value
Method in brief: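 Genetically altered yeast, compound exposure, growth inhibition relative to vehicle.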

[4] = NCI Yeast Anticancer Drug Screen. Data for the cln2 rad14 strain (AID 165);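 further: 0% = growth equal to vehicle treated cultures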; conditions: S. cerevisiae cln2 rad14 strain, stronger effect = higher value
Method in brief: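 cln2 rad14 yeast strain; compound exposure; growth inhibition read vs vehicle controls.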

[5] = NCI Yeast Anticancer Drug Screen. Data for the bub3 strain (AID 167); conditions: S. cerevisiae bub3 mutant strain, stronger effect = higher value
Method in brief: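 In this screen, a yeast mutant lacking normal mitotic checkpoint function is challenged with compound. Relative growth versus vehicle gives the inhibition value.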

[6] = NCI Yeast Anticancer Drug Screen. Data for the mlh1 rad18 strain (AID 175); conditions: S. cerevisiae mlh1 rad18 strain growth inhibition, stronger effect = higher value
Method in brief: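 Yeast w/ defined DNA-repair lesions; compound exposure; growth vs vehicle controls → % inhibition.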

[7] = at 5.0 µM (retest, dose inferred, filed as 0.5)
[8] = at 50.0 µM (retest, dose inferred, filed as 5.0)

SMILES | growth inhibition [1, 7] | growth inhibition [1, 8] | growth inhibition ([1]; at 50.0 µM) | growth inhibition [2, 7] | growth inhibition [2, 8] | growth inhibition ([2]; at 50.0 µM) | growth inhibition [3, 7] | growth inhibition [3, 8] | growth inhibition ([3]; at 50.0 µM) | growth inhibition [4, 7] | growth inhibition [4, 8] | growth inhibition ([4]; at 50.0 µM) | growth inhibition [5, 7] | growth inhibition [5, 8] | growth inhibition ([5]; at 50.0 µM) | growth inhibition [6, 7] | growth inhibition [6, 8] | growth inhibition ([6]; at 50.0 µM)
C[CH2][Ge]([CH2]C)[CH2]C.C[CH2][Ge]([Cl])[CH2]C.C[CH2][Ge][CH2]C | 19% | 96% (active) | 98% (active) | 15% | 98% (active) | 98.6% (active) | 23% | 96% (active) | 98.1% (active) | 8% | 94% (active) | 97% (active) | 17% | 96% (active) | 98.2% (active) | 12% | 95% (active) | 98.2% (active)
Oc1ccccc1C1C=C(c2ccccc2)NC(N2CCCCC2)=C1c1nc2ccccc2[nH]1 (configuration not stated) | -9% | -11% | 18.1% | -9% | -13% | -5.15% | -9% | -10% | 5.05% | -22% | -14% | 40% | -13% | 6% | 29.4% | 2% | -2% | 9.4%
CCCCOC(=O)C(=O)/C(=C/N1C(=O)/C(=C/C(C)=C/c2ccccc2)SC1=S)C(=O)C=C(C)C | 0% | 8% | 39.7% | -13% | 10% | 63.4% | -10% | 5% | 50.5% | -25% | 11% | 46.8% | -10% | 26% | 68% | 1% | 14% | 71.1% (active)
C1CCC(CCCCc2nn[nH]n2)CC1 | 0% | 98% (active) | 99.1% (active) | -30% | 97% (active) | 99.3% (active) | -1% | 96% (active) | 99% (active) | 0% | 99% (active) | 98.3% (active) | -6% | 97% (active) | 99.3% (active) | -7% | 97% (active) | 99% (active)
Cc1cc(Br)c(NC(=O)CBr)cc1C | -1% | 95% (active) | 42.3% | -3% | 97% (active) | 73.3% (active) | -1% | 97% (active) | 72% (active) | -2% | 94% (active) | 46.9% | -1% | 96% (active) | 40.5% | -2% | 96% (active) | 81.5% (active)
CC(=O)C1(O)C(Br)CC2C3CC=C4CC(O)CCC4(C)C3CCC21C (configuration not stated) | 43% | 98% (active) | 90.3% (active) | 37% | 99% (active) | 79.5% (active) | 46% | 98% (active) | 86.4% (active) | 37% | 98% (active) | 87.9% (active) | 49% | 98% (active) | 85% (active) | 53% | 98% (active) | 83.8% (active)
CC(=O)N/N=C1/CC[C@@]2(C)C(=CC[C@H]3C4CCC(C(C)CCCC(C)C)[C@@]4(C)CCC32)C1(C)C (some centres not stated) | -23% | 79% (active) | 31.6% | -14% | 83% (active) | 6.35% | -7% | 84% (active) | 24.8% | -11% | 74% (active) | 55.1% | -10% | 70% (active) | 29.6% | -12% | 90% (active) | 1.3%
O=C(O)C1C(c2ccccc2)=C1c1ccccc1 | -7% | 22% | 73.8% (active) | 0% | 7% | 56.4% | 10% | 41% | 59.6% | -44% | -3% | 57.8% | -22% | 7% | 39.2% | -12% | 12% | 46.5%
COc1cc2c(cc1OC(C)=O)C(=O)C(Br)(Br)CCC2 | 66% | 99% (active) | 62.5% | 32% | 99% (active) | 98.5% (active) | 88% (active) | 99% (active) | 65.1% | 13% | 98% (active) | 94.2% (active) | 10% | 47% | 99% (active) | 49% | 99% (active) | 98.5% (active)
NS(=O)(=O)c1ccc(Nc2c3ccccc3nc3c(C(=O)NC(CO)(CO)CO)cccc23)cc1 | -14% | 24% | 18.9% | -11% | -10% | -1% | -5% | -13% | 15.3% | 25% | -10% | 45.5% | -9% | -8% | 12.9% | -14% | 9% | 15.9%
O=C(O)c1cc2c3ccccc3sc2c2ccccc12 | -2% | 4% | 55.4% | -3% | -4% | 5.3% | -1% | 3% | 15.1% | -3% | -3% | 2.45% | -3% | -2% | 19.7% | -3% | -2% | 28%
CCCC(C(=O)OCCN1CCCC1(C)C)C1CCCC1 (configuration not stated) | 17% | 38% | 41% | 10% | 46% | 39% | 24% | 58% | 48% | 29% | 58% | 70.7% (active) | 45% | 62% | 36.5% | 36% | 68% | 40%
CCOC(=O)NN(C(=O)OCC)c1ccc(N=Nc2ccc(OC)cc2)n1C | 1% | 84% (active) | 46% | -25% | 85% (active) | 60.8% | -22% | 87% (active) | 70.3% (active) | 29% | 70% (active) | 71.5% (active) | -40% | 78% (active) | 74% (active) | -32% | 77% (active) | 69.9%
CN(C)C=Nc1c2ccccc2nc2ccccc12 | 21% | 83% (active) | 71.1% (active) | 23% | 80% (active) | 57.1% | 11% | 65% | 68.7% | 37% | 60% | 55.7% | 5% | 71% (active) | 75% (active) | -8% | 84% (active) | 76.3% (active)
CCOC(CCCl)OCC | 0% | 2% | 7.35% | 0% | 4% | 5.7% | -1% | 1% | -2.9% | 0% | -5% | 89.2% (active) | 1% | -3% | 2.35% | 0% | 3% | 13.3%
CC1NS(=O)(=O)N(C)C1=O (configuration not stated) | 3% | -5% | 3.05% | 6% | 3% | 15.6% | 5% | 3% | -2.2% | 0% | -13% | 36.7% | 6% | 16% | 8.55% | 2% | -9% | -1.05%
CCCCCCC[CH2][Sn]([CH2]CCCCCCC)([O]c1cccc2cccnc12)[O]c1cccc2cccnc12 | 21% | 21% | 89.7% (active) | 18% | 18% | 87.7% (active) | 14% | 14% | 89.7% (active) | 9% | 9% | 85.4% (active) | 4% | 4% | 90.1% (active) | 10% | 10% | 86.3% (active)
O=C1O/C(=C2\OC(=O)c3ccccc32)c2ccccc21 | 9% | 22% | -13.4% | 0% | 0% | 7.55% | 4% | 1% | -28.3% | 1% | 3% | 47.8% | 1% | 2% | 5.25% | 16% | -1% | -18.1%
C/C(=N/NC(N)=S)C(C)C | 11% | 37% | 14.3% | 2% | 2% | -9.9% | 2% | 3% | -11.1% | 4% | -5% | 37.6% | 1% | -3% | 17.4% | 2% | -2% | 4.8%
